In the supplement of paper PMC10338343:
± gives the standard deviation. Whole data set: some 5,500 sequences, median “pre-steady-state target cleavage rate” near 0.1, cut for the highest 2% near 0.64. This is one part of a sample in which the highest values are shown more often than they occur.

test system: MIWI (PIWIL1) piRISC loaded with piRNA #2 (30 nt); assay: pre-steady-state target cleavage rate (min^-1); MIWI and MILI are mouse PIWI proteins and EfPiwi is from a freshwater sponge; tags in brackets are library labels; higher = faster piRNA-guided slicing of the target; details: guide: piRNA #2 5'p-UUAGGUAACCCAGUAGAUCCAGAGGAAUUC; auxiliary factor: 500 nM mouse GTSF1
Procedure: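 Cleave-'n-Seq: a library of target RNAs (target site embedded in constant flanks, ACAGCATTCCGCGTTAGTGATATCCG... 5' flank; DNA-blocked outside the site) at 0.1 nM was incubated with 1 nM active mouse MILI or MIWI piRISC (synthetic 5'-monophosphorylated piRNA guide) with or without 500 nM mouse GTSF1 at 33 °C for 1 min to 16 h. Uncleaved targets were sequenced and normalised to non-target controls, and the pooled three trials were fitted to a burst-and-steady-state model to give the pre-steady-state cleavage rate (min^-1; k3 is constrained to at most 1e-4). Sequence is the target site only; target names encode pairing extent (gX:gY) and contiguous / 1-mismatch / 2-mismatch / bulge geometry. Fits with R² ≤ 0 are excluded.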

Row | Sequence | pre-steady-state target cleavage rate
1 | CUUAUCCUCUGGAUCUUCUGGGUUACGUAA | 0.45 ± 0.055
2 | CAAUUCCUCUGGCUCUACUGGGUUACCUAA | 0.66 ± 0.04
3 | CAAUUCCUCUCGAUCAACUGGGUUACCUAA | 0.721 ± 0.053
4 | CUUAACCUCUGGAUCUACUGGGUUACUAA | 0.116 ± 0.018
5 | CUUAAGGGCUGGAUCUACUGGGUUACCUAA | 0.159 ± 0.037
6 | CUUAACCUCUGGAUCUACUGGGUUACACUAA | 0.344 ± 0.042
7 | CUUUUCCUCUGGAUCUACUGGGUUACGUUA | 0.374 ± 0.044
8 | GUAUUCCUCAGGAUCUACUGGGUUACCUAA | 0.0863 ± 0.033
9 | CUAUUCCUCUGGAAGUACUGGGUUACCUAA | 0.631 ± 0.046
10 | CUAUUCCUCUGGAUUUACUGGGUUACCUAA | 0.529 ± 0.048
11 | CUUAAGGUCUGGAUCUACUGGGUUUGCUAA | 0.0859 ± 0.018
12 | CUUAAGGAGAGGAUCUACUGGGUUACCUAC [g2:g20:cont:t1C] | 0.0183 ± 0.0054
13 | CAAUUCCAUCUGGAUCUACUGGGUUACCUAA | 0.568 ± 0.064
14 | CUUUUCCUCUGGAUCUACUGCGUAACCUAA | 0.174 ± 0.032
15 | CUAUUCCUCAGGAUCUACUGGGUUACGUAA | 0.499 ± 0.073
16 | CUUAUCCUCUGGAUAUACUGGGUUACCUAA | 0.688 ± 0.052
17 | CUUAUCCUCUCGAUCUACUGCGUUACCUAA | 0.636 ± 0.048
18 | GAAUUCCUCGGAUCUACUGGGUUACCUAA | 0.432 ± 0.08
19 | CUAUUCCUCUGGAACUUCUGGGUUACCUAA | 0.299 ± 0.036
20 | CUUAAGGACUGGAUUCUACUGGGUUACCUAA | 0.0274 ± 0.024
21 | CUAUACCUCUGGAUCUACUGGGUUACCUAA | 0.544 ± 0.084
22 | CUAUUCCUCUGGAUCUACUGGGUUACCAAA | 0.477 ± 0.061
23 | GAAUUCCUCUGGUCUACUGGGUUACCUAA | 0.301 ± 0.059
24 | GAAUUCCUCUGGAUCUACUGGGUUACCAUA | 0.364 ± 0.05
25 | GAAUUCCUCUGGAUCUACUGGGAUACCAAA | 0.192 ± 0.06

Row | Sequence | pre-steady-state target cleavage rate
26 | CAAAUCCUCAGGAUCUACUGGGUUACCUAA | 0.754 ± 0.059
27 | CUUAAGGUCUGGAUCAACUGGGUUACGUAA | 0.293 ± 0.039
28 | CUUAUCCUCUGGUUCUACUGGGUUACCUAA | 0.607 ± 0.047
29 | CUUUUCCUCUCCAUCUACUGGGUUACCUAA | 0.554 ± 0.044
30 | CAAUUCCUCUGGCAUCUACUGGGUUACCUAA | 0.636 ± 0.17
31 | CAAUUCCUCUGGGUCUACUGGGUUACCUAA | 0.562 ± 0.037
32 | CAAUUCCUCUGGAACUACUGGGUAACCUAA | 0.235 ± 0.035
33 | CAAUUCCUCUGGAUCUACUGGUGUUACCUAA | 0.0066 ± 0.0037
34 | CUUAUCCUCUCGAUCUACUGGGUUACCUAA | 0.561 ± 0.04
35 | GAAUUCCUCUGGAUCUACUGGGUUAACUAA | 0.674 ± 0.059
36 | CUAUUCCUCUGGAUCUACUGGAGUUACCUAA | 0.00422 ± 0.0041
37 | CUUAAGGACAGGUUCUACUGGGUUACCUAA | 0.0257 ± 0.017
38 | CUUAUCCUCUCGAUGUACUGGGUUACCUAA | 0.498 ± 0.03
39 | CUUAAGGUCUGGAUGUACUGGCUUACCUAA | 0.0442 ± 0.028
40 | CUUAACCUCUGGAUCUACUGAGUUACCUAA | 0.646 ± 0.047
41 | CAAUUCCUCUGGAUCCUACUGGGUUACCUAA | 0.29 ± 0.055
42 | GAAUUCCUCAGGAUCUACUGGGUUACCUAA | 0.483 ± 0.048
43 | CAAUUCCUCUGGAUCUACUGGGUUACCUGAA | 0.438 ± 0.14
44 | GAAUUCCUCUGGAUCUACUCGGUUACGUAA | 0.155 ± 0.021
45 | CAAUUCCUCUGGAUCUACUCGGUUUCCUAA | 0.0763 ± 0.028
46 | CUAUUCCUCUCGAUGUACUGGGUUACCUAA | 0.636 ± 0.045
47 | CAAUUGCUCUGGAUCUACUGGGUUACGUAA | 0.536 ± 0.067
48 | CUUUUCCUCAGGAUCUACUGGGUUACCUAA | 0.578 ± 0.054
49 | CUAUUCCUCUCGAUCAACUGGGUUACCUAA | 0.637 ± 0.047
50 | GAAUUCCUCUGGAUCUACUGCGUUACCUAA | 0.469 ± 0.056

Row | Sequence | pre-steady-state target cleavage rate
51 | CUUAAGCUCUGGAUCUACUGGGUUACCUAG [g2:g24:cont:t1G] | 0.0755 ± 0.013
52 | CUAUUCCUCUGAUCUACUGGGUUACCUAA | 0.395 ± 0.048
53 | CAAUUCCUCUGGAACUACUGGGUUACGUAA | 0.517 ± 0.048
54 | CUAUUCCUCUCGAUCUACUGGGUUACGUAA | 0.935 ± 0.047
55 | CUUAAGGUCUGGAUCUUCUGGGAUACCUAA | 0.0453 ± 0.017
56 | GAAUUCCUCUGGAUCUACUGGUGUUACCUAA | 0.0068 ± 0.0031
57 | CAAUUCCACUGGAUCUACUGGGUUACGUAA | 0.419 ± 0.081
58 | CUUAAGGUCUGGAUGUUCUGGGUUACCUAA | 0.05 ± 0.018
59 | CUUUUCCUCUCGAUCUACUGGGUUACCUUA | 0.539 ± 0.05
60 | GAAUUCCUCUGGAUCUACUGGCUAACCUAA | 0.0225 ± 0.0083
61 | CUAUUCCUCUGGAUCUACUGGGUAACCUAA | 0.231 ± 0.042
62 | CUUUUCCUCUGGAUCUACUGGGUUACCUAA [g2:g27:cont:t1A] | 0.408 ± 0.057
63 | CAAUUCCUCUCGGAUCUACUGGGUUACCUAA | 0.506 ± 0.065
64 | CUUAACCUGCUGGAUCUACUGGGUUACCUAA | 0.356 ± 0.036
65 | CUUAUCCUCUGGAUCUACUGGGAUUCCUAA | 0.103 ± 0.04
66 | CUUAACCUCUGGAUCUAGUGGGUUACCAAA | 0.0597 ± 0.0073
67 | CUUAACCUGUGGAUCUACUGGGUAACCUAA | 0.0751 ± 0.013
68 | CUUAUCCUCUGGAUCUACUGGUUACCUAA | 0.0947 ± 0.024
69 | CAAUUCCUCUGGAUCUACUGGGUUAGCCUAA | 0.651 ± 0.079
70 | GAAUUCCUCCGGAUCUACUGGGUUACCUAA | 0.407 ± 0.058
71 | CUUUUCCUCUGGAUCUACUGCCUUACCUAA | 0.0739 ± 0.012
72 | GAAUUCCUCACCAUCUACUGGGUUACCUAA | 0.455 ± 0.051
73 | CUAUUCCUCUGGAUUCUACUGGGUUACCUAA | 0.346 ± 0.047
